Source: PubChem BioAssay (EPA / NIEHS)
The source made the active and inactive calls. How the source made its calls: active means hit-call score of the fitted dose curve at least 0.9, where 1 is the maximum; inactive means score below 0.9.

Assays:
[1] = target: Bile acid receptor (Homo sapiens) (UniProt Q96RI1); assay: ATG_IR1_CIS: Attagene CIS-FACTORIAL HepG2 Assay for human Nuclear Receptor Subfamily 1 Group H Member 4 (NR1H4), IR1 submotif (AID 2282946); conditions: IR1 reporter transcription, actives raise or lower the signal
In short: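 HepG2 cells transiently transfected with multiple cis-promoter-driven reporter units to measure endogenous transcription factor activity; 24 h exposure. Reporter mRNA read by RT-PCR, FAM labelling, HpaI digestion and capillary electrophoresis. Bidirectional fit versus DMSO.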

[2] = ATG_ISRE_CIS: Attagene CIS-FACTORIAL HepG2 Assay for human Interferon Regulatory Factor 1 (IRF1) binding to an Interferon-Stimulated Response Element (ISRE) (AID 2282948); conditions: HepG2 ISRE cis-reporter (Attagene), mRNA transcription readout; actives raise or lower the signal
In short: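 Transfected HepG2 (multiple reporter transcription units, cis elements) dosed 24 h. RNA → oligo(dT) RT → PCR → 6-FAM primer extension → HpaI → CE. DMSO = negative control/baseline.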

[3] = ATG_M_32_CIS: Attagene CIS-FACTORIAL HepG2 Assay for M32 Transcription Factor (Internal Marker) (AID 2282949); conditions: HepG2 Attagene cis-factorial M32 reporter, mRNA; actives raise or lower the signal;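 further: background control marker of the multiplexed CIS panel rather than a real target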
In short: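 HepG2 cells transiently transfected with multiplexed cis-regulated reporter units, dosed 24 h. Reporter mRNA quantified by RT-PCR, 6-FAM labelling, HpaI digestion and capillary electrophoresis; bidirectional fit vs DMSO.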

[4] = ATG_M_06_CIS: Attagene CIS-FACTORIAL HepG2 Assay for M06 Transcription Factor (Internal Marker) (AID 2282950); conditions: HepG2 Attagene CIS-FACTORIAL M06 internal marker reporter; actives raise or lower the signal
In short: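 Fluorescence-labelled RT-PCR products from cis-promoter reporter units, cut with HpaI and resolved by capillary electrophoresis, give the signal. Cells are human HepG2, dosed for 24 h. Serves as background control, fitted relative to DMSO.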

[5] = target: Hypoxia-inducible factor 1-alpha (Homo sapiens) (UniProt Q16665); assay: ATG_HIF1a_CIS: Attagene CIS-FACTORIAL HepG2 Assay for human Hypoxia Inducible Factor 1 (HIF1A) (AID 2282951); conditions: HepG2 Attagene cis-factorial HIF1a reporter transcription; actives raise or lower the signal
In short: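 After 24 h chemical exposure of reporter-transfected HepG2 cells, reporter cDNA was PCR-amplified, labelled by 6-FAM primer extension (2 min 95 C, 20 s 68 C, 10 min 72 C), HpaI-cut (2 h, 37 C) and analysed by CE.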

[6] = target: Hepatocyte nuclear factor 6 (Homo sapiens) (UniProt Q9UBC0); assay: ATG_HNF6_CIS: Attagene CIS-FACTORIAL HepG2 Assay for human Hepatocyte Nuclear Factor 6 (HNF6) (AID 2282952); conditions: HepG2 Attagene cis-factorial HNF6 reporter transcription; actives raise or lower the signal
In short: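 HepG2, transient MRTU transfection (cis promoters); 24 h chemical exposure; total RNA → oligo(dT) RT → PCR → 6-FAM labelling → HpaI cut → CE; bidirectional fit vs DMSO.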

[7] = target: Heat shock factor protein 1 (Homo sapiens) (UniProt Q00613); assay: ATG_HSE_CIS: Attagene CIS-FACTORIAL HepG2 Assay for human Heat Shock Transcription Factor 1 (HSE) (AID 2282953); conditions: HepG2 HSE cis-reporter, Attagene RNA transcription; actives raise or lower the signal
In short: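 After a 24 h incubation with test chemical, transfected HepG2 cells were harvested for RNA; reporter transcripts were measured by RT-PCR and capillary electrophoresis. Values reflect gain or loss of signal relative to DMSO.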

[8] = ATG_MRE_CIS: Attagene CIS-FACTORIAL HepG2 Assay for human Metal Responsive Element (MRE) (AID 2282954); conditions: HepG2 MRE cis-reporter transcription, Attagene multiplex; actives raise or lower the signal
In short: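 HepG2 cells transiently transfected with cis-element-driven reporter units; mRNA measured 24 h after dosing. Reporter transcripts quantified by RT-PCR, FAM labelling, HpaI digestion and capillary electrophoresis; bidirectional fit versus DMSO.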

[9] = target: Paired box protein Pax-6 (Homo sapiens) (UniProt P26367); assay: ATG_Pax6_CIS: Attagene CIS-FACTORIAL HepG2 Assay for human Paired Box 6 (PAX6) (AID 2282956); conditions: HepG2 CIS-FACTORIAL PAX6 reporter transcription, RNA readout; actives raise or lower the signal
In short: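 Transient MRTU transfection of HepG2 → compound exposure 24 h → TriZol RNA, oligo(dT) RT → PCR, 6-FAM primer extension, HpaI cut → capillary electrophoresis; activity fitted both directions against DMSO.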

[10] = ATG_PXRE_CIS: Attagene CIS-FACTORIAL HepG2 Assay for human Pregnane X Receptor Element (PXRE) (AID 2282957); conditions: HepG2 Attagene CIS-FACTORIAL PXRE reporter, mRNA; actives raise or lower the signal
In short: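 Transfect HepG2 with MRTUs (cis promoter elements); dose chemical, incubate 24 h; isolate RNA, RT with oligo(dT), PCR, 6-FAM label, HpaI cut, CE. Gain/loss fit vs DMSO.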

[11] = ATG_RORE_CIS: Attagene CIS-FACTORIAL HepG2 Assay for human RAR-related Orphan Receptor Element (RORE) (AID 2282959); conditions: HepG2 Attagene cis-factorial RORE reporter, mRNA; actives raise or lower the signal
In short: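 A 24-hour exposure of transfected HepG2 hepatoma cells precedes RNA isolation and reporter RT-PCR. Labeled products are digested with HpaI and resolved by capillary electrophoresis, with gain or loss of signal scored relative to DMSO.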

[12] = ATG_Sox_CIS: Attagene CIS-FACTORIAL HepG2 Assay for human SRY-box transcription factor (SOX) (AID 2282960); conditions: HepG2 Attagene cis-factorial SOX reporter, mRNA; actives raise or lower the signal
In short: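 HepG2, cis reporter units, 24 h exposure. Reporter mRNA: RT-PCR → FAM labelling → HpaI → CE fluorescence. Bidirectional fit vs DMSO.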

[13] = target: Transcription factor Sp1 (Homo sapiens) (UniProt P08047); assay: ATG_Sp1_CIS: Attagene CIS-FACTORIAL HepG2 Assay for human Specificity Protein 1 (Sp1) (AID 2282961); conditions: HepG2 Sp1 cis-reporter transcription, actives raise or lower the signal
In short: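 Liver-derived HepG2 cells, cis-element reporter library, 24 h treatment; RNA isolated, cDNA amplified with reporter-specific primers, FAM-labeled fragments sized on capillary analyzer. DMSO baseline, bidirectional curve fit.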

[14] = ATG_SREBP_CIS: Attagene CIS-FACTORIAL HepG2 Assay for human Sterol Regulatory Element Binding (SREBP) (AID 2282962); conditions: HepG2 Attagene cis-factorial SREBP reporter, mRNA; actives raise or lower the signal
In short: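 Transfected HepG2 (cis-regulated reporter library, endogenous TFs) → compound 24 h → total RNA → oligo(dT) RT → reporter-specific PCR → FAM primer extension, HpaI cut → CE fluorescence. Fit bidirectional vs DMSO.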

[15] = target: Signal transducer and activator of transcription 3 (Homo sapiens) (UniProt P40763); assay: ATG_STAT3_CIS: Attagene CIS-FACTORIAL HepG2 Assay for human Signal Transducer and Activator of Transcription 3 (STAT3) (AID 2282963); conditions: HepG2, Attagene cis-factorial STAT3 reporter transcription; actives raise or lower the signal
In short: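 HepG2 cells transiently transfected with multiple cis-element-driven reporter units report endogenous transcription factor activity. After 24 h compound exposure, reporter mRNA is measured by RT-PCR, 6-FAM labelling, HpaI digestion and capillary electrophoresis. Fitted bidirectionally versus DMSO.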

[16] = ATG_TA_CIS: Attagene CIS-FACTORIAL HepG2 Assay for human TA Basal Promoter (AID 2282964); conditions: HepG2 Attagene CIS-factorial TA basal promoter reporter; actives raise or lower the signal
In short: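 Multiplexed mRNA reporter assay, HepG2, 24 h. Reporter cDNA amplified, 6-FAM primer-extended, HpaI-cut, CE-sized; DMSO = negative control and baseline.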

[17] = ATG_TCF_b_cat_CIS: Attagene CIS-FACTORIAL HepG2 Assay for human T-Cell-Factor with beta-catenin (TCF/b-cat) (AID 2282965); conditions: HepG2 TCF/beta-catenin cis-reporter transcription, actives raise or lower the signal
In short: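 HepG2 cells transiently transfected with cis-promoter-driven multiplexed reporter units; reporter mRNA measured 24 h after dosing by RT-PCR, FAM labelling, HpaI digestion and capillary electrophoresis. Bidirectional fitting relative to DMSO baseline.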

[18] = ATG_PPRE_CIS: Attagene CIS-FACTORIAL HepG2 Assay for human Peroxisome Proliferator-activated Response Element (PPRE) (AID 2282958); conditions: HepG2 PPRE cis-element reporter, Attagene transcription factor profiling; actives raise or lower the signal
In short: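 PPRE activity in HepG2: transient cis-reporter transfection, 24 h compound incubation, reporter mRNA by RT-PCR and CE fluorescence; gain/loss fitted against DMSO.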

[19] = ATG_PBREM_CIS: Attagene CIS-FACTORIAL HepG2 Assay for human Phenobarbital-responsive Enhancer Module (PBREM) (AID 2282955); conditions: HepG2 PBREM cis-reporter, Attagene multiplexed transcription; actives raise or lower the signal
In short: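 Measures endogenous factor action on a phenobarbital-responsive enhancer module. HepG2 transiently carrying cis reporters, 24 h treatment, mRNA read-out by RT-PCR plus capillary electrophoresis.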

[20] = ATG_GRE_CIS: Attagene CIS-FACTORIAL HepG2 Assay for human Glucocorticoid Response Elements (GRE) (AID 2282947); conditions: HepG2 GRE cis-reporter, Attagene multiplex mRNA; actives raise or lower the signal
In short: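 Transiently transfected HepG2 cells carrying GRE cis-reporter units (endogenous TF activity) dosed 24 h; reporter mRNA quantified by RT-PCR, 6-FAM labelling, HpaI digestion and capillary electrophoresis. Bidirectional fit versus DMSO baseline.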

Measured: AC50

Sequence of Hepatocyte nuclear factor 6 (Homo sapiens) (Q9UBC0 whole entry, looked up): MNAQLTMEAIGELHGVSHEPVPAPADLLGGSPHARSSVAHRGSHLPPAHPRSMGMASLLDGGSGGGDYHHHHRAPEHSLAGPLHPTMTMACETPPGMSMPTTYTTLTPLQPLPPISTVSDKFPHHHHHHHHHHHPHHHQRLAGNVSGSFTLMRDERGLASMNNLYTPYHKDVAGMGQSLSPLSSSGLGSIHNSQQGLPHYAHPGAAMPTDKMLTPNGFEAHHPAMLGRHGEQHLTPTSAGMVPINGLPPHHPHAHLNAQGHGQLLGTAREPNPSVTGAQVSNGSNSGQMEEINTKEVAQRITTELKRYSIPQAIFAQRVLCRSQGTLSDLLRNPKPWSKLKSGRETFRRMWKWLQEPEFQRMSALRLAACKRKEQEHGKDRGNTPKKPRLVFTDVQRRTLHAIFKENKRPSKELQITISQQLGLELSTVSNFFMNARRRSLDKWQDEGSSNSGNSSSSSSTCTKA
Sequence of Transcription factor Sp1 (Homo sapiens) (P08047 whole entry, looked up, the tested form may be a part): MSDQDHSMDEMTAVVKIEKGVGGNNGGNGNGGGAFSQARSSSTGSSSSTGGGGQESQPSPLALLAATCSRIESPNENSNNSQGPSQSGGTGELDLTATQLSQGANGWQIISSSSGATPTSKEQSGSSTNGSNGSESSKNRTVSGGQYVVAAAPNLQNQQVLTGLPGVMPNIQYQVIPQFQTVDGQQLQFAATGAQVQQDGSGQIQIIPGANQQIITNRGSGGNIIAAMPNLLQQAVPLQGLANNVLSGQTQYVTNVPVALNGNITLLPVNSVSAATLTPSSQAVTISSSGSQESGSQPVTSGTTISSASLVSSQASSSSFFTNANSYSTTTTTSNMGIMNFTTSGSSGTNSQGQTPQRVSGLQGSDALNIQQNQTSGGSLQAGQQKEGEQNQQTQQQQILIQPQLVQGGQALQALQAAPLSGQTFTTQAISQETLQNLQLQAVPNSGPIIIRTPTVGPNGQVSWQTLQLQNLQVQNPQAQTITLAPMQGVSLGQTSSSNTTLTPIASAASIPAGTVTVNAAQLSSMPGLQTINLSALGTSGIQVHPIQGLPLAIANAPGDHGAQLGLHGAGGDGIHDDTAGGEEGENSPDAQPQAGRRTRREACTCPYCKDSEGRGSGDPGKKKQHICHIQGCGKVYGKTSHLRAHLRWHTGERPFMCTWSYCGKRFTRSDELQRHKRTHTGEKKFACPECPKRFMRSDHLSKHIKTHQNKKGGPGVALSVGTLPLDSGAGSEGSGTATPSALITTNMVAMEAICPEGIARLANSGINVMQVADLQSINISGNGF
Sequence of Paired box protein Pax-6 (Homo sapiens) (P26367 whole entry, looked up): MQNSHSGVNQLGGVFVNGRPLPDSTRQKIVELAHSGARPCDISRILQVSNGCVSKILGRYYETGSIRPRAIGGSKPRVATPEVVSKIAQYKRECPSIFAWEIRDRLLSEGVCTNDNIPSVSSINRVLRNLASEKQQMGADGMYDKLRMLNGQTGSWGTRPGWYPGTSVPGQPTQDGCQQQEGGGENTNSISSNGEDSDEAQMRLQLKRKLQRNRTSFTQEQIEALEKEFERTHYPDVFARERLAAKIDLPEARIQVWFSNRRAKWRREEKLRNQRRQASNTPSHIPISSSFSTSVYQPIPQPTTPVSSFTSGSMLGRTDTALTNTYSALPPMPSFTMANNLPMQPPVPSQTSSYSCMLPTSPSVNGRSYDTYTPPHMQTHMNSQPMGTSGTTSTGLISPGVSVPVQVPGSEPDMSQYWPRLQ
Sequence of Heat shock factor protein 1 (Homo sapiens) (Q00613 whole entry, looked up): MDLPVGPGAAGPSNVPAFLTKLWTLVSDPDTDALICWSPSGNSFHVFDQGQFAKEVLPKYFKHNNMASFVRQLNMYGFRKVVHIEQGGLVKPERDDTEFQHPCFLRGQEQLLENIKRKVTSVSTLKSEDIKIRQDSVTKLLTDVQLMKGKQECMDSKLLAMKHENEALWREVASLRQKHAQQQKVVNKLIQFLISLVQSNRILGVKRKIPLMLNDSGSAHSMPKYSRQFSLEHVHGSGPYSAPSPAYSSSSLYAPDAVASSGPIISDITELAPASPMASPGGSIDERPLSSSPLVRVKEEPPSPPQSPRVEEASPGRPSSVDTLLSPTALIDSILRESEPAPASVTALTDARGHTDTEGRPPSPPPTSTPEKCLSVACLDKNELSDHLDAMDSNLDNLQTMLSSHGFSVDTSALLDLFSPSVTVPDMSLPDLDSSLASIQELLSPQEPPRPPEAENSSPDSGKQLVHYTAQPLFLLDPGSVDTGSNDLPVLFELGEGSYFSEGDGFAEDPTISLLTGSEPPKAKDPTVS
Sequence of Hypoxia-inducible factor 1-alpha (Homo sapiens) (Q16665 whole entry, looked up): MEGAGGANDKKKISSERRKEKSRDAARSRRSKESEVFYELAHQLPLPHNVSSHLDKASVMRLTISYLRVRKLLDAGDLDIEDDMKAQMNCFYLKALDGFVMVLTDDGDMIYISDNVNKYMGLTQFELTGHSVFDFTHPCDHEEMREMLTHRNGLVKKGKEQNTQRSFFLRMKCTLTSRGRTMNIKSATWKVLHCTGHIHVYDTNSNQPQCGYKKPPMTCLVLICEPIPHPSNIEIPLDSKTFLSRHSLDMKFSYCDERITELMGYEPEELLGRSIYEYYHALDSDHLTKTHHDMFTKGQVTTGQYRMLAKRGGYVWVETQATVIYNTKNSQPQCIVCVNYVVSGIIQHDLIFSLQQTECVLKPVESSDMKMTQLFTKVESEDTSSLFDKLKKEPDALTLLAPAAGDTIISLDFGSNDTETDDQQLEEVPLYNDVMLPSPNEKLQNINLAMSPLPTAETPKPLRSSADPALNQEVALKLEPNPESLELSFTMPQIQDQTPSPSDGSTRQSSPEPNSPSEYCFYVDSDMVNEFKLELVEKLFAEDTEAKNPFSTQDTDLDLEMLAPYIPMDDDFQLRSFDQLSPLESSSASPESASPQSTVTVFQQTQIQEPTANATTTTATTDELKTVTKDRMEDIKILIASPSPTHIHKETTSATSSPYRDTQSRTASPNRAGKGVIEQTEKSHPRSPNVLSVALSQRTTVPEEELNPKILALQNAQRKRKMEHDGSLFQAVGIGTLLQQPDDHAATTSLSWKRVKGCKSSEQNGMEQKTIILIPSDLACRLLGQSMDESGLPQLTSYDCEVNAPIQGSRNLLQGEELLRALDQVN
Sequence of Bile acid receptor (Homo sapiens) (Q96RI1 whole entry, looked up): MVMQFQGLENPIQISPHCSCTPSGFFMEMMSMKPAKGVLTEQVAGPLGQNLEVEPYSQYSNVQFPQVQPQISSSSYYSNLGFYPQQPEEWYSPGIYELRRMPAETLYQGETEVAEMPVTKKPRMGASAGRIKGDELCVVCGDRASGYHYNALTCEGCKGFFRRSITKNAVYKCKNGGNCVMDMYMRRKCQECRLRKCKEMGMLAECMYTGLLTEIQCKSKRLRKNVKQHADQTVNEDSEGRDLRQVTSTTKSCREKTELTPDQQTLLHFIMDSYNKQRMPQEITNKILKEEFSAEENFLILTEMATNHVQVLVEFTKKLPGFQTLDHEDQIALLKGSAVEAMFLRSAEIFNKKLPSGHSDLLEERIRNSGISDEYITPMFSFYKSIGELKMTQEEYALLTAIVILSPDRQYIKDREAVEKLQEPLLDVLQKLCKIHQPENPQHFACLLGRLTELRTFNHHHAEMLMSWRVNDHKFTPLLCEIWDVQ
Sequence of Signal transducer and activator of transcription 3 (Homo sapiens) (P40763 whole entry, looked up): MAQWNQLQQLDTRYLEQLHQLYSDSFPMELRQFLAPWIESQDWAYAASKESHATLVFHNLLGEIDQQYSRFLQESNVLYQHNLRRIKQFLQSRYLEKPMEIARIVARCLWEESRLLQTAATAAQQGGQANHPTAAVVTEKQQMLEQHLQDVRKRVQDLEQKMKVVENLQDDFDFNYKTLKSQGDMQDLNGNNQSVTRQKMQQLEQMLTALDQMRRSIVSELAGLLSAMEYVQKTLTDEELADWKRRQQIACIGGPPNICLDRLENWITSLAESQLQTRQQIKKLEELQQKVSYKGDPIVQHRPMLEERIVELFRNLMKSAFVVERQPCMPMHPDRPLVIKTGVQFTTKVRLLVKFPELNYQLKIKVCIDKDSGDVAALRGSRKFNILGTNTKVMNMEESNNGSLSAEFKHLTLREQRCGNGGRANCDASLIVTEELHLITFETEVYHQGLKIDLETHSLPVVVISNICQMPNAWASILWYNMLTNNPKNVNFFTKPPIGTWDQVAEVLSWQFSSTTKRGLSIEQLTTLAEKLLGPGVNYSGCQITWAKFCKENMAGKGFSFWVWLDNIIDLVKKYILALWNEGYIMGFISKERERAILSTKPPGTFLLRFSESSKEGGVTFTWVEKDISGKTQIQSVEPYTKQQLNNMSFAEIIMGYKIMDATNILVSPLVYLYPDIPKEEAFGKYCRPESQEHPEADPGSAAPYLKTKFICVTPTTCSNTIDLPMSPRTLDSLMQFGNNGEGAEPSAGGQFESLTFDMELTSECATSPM

O=C(O)CCCCCCCCCCC(=O)O
not listed: [18] | [19] | [20]
inactive: all other assays above

O=C(O)Cc1cccc2ccccc12
active: [18] 100 µM
not listed: [3] | [19] | [20]
inactive: all other assays above

CC(=O)Nc1ccccc1O
not listed: [20]
inactive: all other assays above

Cc1ccc(Nc2ccc(O)c3c2C(=O)c2ccccc2C3=O)cc1
active: [10] 4.96 µM
not listed: [7] | [14] | [15] | [20]
inactive: all other assays above

c1cc(C(c2ccc(OCC3CO3)cc2)c2ccc(OCC3CO3)cc2)ccc1OCC1CO1 (stereo not given)
active: [2] 14.7 µM | [5] 56.4 µM | [6] 25.3 µM | [7] 12.5 µM | [8] 13.4 µM | [9] 9.85 µM | [18] 100 µM | [12] 9.7 µM | [13] 100 µM | [14] 26.3 µM | [15] 66.3 µM | [16] 19.8 µM | [17] 8.93 µM
inactive: [1] | [3] | [4] | [10] | [11]

C=C(C)C(=O)OCc1ccccc1
not listed: [7] | [20]
inactive: all other assays above

O=C(O)C[C@H](O)C[C@H](O)/C=C/c1c(C2CC2)nc2ccccc2c1-c1ccc(F)cc1
active: [10] 4.9 µM
not listed: [11] | [14] | [20]
inactive: all other assays above

CCN(CC)c1ccc2c(-c3ccccc3C(=O)O)c3ccc(=[N+](CC)CC)cc-3oc2c1
active: [1] 70.4 µM | [2] 59.9 µM | [5] 154 µM | [7] 178 µM | [8] 156 µM | [9] 149 µM | [10] 0.882 µM | [14] 26.9 µM | [17] 30.8 µM
not listed: [18] | [20]
inactive: all other assays above

NNc1nc(-c2ccc(N)cc2)cs1
not listed: [3] | [20]
inactive: all other assays above

c1ccc2sc(SN(C3CCCCC3)C3CCCCC3)nc2c1
not listed: [10] | [19] | [20]
inactive: all other assays above

O=C1NC(=O)c2ccccc21
active: [10] 38.5 µM
not listed: [15] | [18] | [20]
inactive: all other assays above

Nc1cc([N+](=O)[O-])ccc1O
not listed: [1]
inactive: all other assays above

CC(=O)/C=C/C1=C(C)CCCC1(C)C
active: [10] 1.42 µM
not listed: [12] | [18] | [19] | [20]
inactive: all other assays above

CN(CCOc1ccc(CC2SC(=O)NC2=O)cc1)c1ccccn1 (stereo not given)
active: [19] 66.1 µM | [10] 6.08 µM | [11] 9.64 µM | [14] 5.58 µM
not listed: [6] | [18] | [20]
inactive: all other assays above

CC(=O)C=CC1=C(C)CCCC1(C)C
not listed: [10] | [18] | [19] | [20]
inactive: all other assays above
